For 61 compounds, inhibition results are on record in PubChem BioAssay AID449762 (Southern Research Specialized Biocontainment Screening …, 2010).

The campaign covered roughly 330,000 compounds. About 1,900 (0.58%) were called active. About 4% were inconclusive and are not listed. A selection follows. Measured potencies and affinities stand elsewhere. Values without a mark were called inactive. Cut-off read from the data, not from the text of the source: inconclusive = inhibition above about 70% without an active follow-up result; inactive = below that.

This experiment is described as follows: M. tuberculosis growth inhibition, HTS (AID 449762).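 Note: bacterial growth assessed after seven days of incubation.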 To be noted: M. tuberculosis H37Rv growth inhibition, 7H9 media; at 25 µM; hits give high values.
Turning to `CCC(C)N1CCN(C(=O)Cc2ccccc2)CC1` (stereo unspecified), the inhibition was 4.3%. Regarding `Cc1cc(=O)oc2cc(OCC(=O)N3CCN(C(C)c4ccccc4)CC3)c(Cl)cc12` (stereo unspecified), the inhibition is -5.58%. The figure for `Cc1ccc(NC(=O)CN(C)C(=O)c2cccc(S(=O)(=O)NCc3ccccc3)c2)cc1` is 2.27%. Under `CCOc1ccc(CCNC(=O)c2ccc(CS(=O)Cc3ccc(Cl)cc3)o2)cc1` (stereo unspecified) stands -1.24%; under `O=C(NCCc1ccccc1)c1ccc(CS(=O)Cc2ccc(Cl)cc2)o1` (stereo unspecified), 3.87%; under `CCCn1c(N)cc(=O)n(CCC)c1=O`, 8.69%. The figure for `Clc1ccccc1CN1CCN(c2ccccc2Cl)CC1` is -2.43%.

Turning to `Clc1cccc(-c2cc3nc4c(c(N5CCOCC5)n3n2)CCCC4)c1`, the inhibition is 58.9%. Consider `c1coc(CNc2c3c(nc4ncnn24)CCCC3)c1`, for which the inhibition was -6.82%. `CN(C)CCCNc1c2c(nc3cc(-c4cccc(F)c4)nn13)CCC2`: the inhibition is 1.49%.

For `COc1cccc(-c2cc3nc4c(c(N5CCC6(CC5)OCCO6)n3n2)CCCC4)c1`, the inhibition is 12.8%. In the case of `C(=NCCCN1CCOCC1)c1ccc2c(c1)OCO2`, the inhibition was -12.4%.

Consider `COc1cc(NC(=O)C23CC4CC(C2)CC(n2nnc(C)n2)(C4)C3)c(OC)cc1Cl`, for which the inhibition was 2.98%. Under `CCC(C)(C)n1nnnc1C(c1cc2cc(OC)ccc2[nH]c1=O)N1CCc2ccccc21` (stereo unspecified) stands 64.6%; under `COc1cc2cc(C(c3nnnn3C3CCCC3)N3CCc4ccccc43)c(=O)[nH]c2cc1OC` (stereo unspecified), 0.64%. Under `COc1ccc(CN2CCCC(C(=O)c3ccc(Cl)cc3)C2)cc1Cn1cccn1` (stereo unspecified) stands -5.07%.

For the compound `COc1ccc(CN2CCCC(C(=O)c3cccc(OC(C)C)c3)C2)cc1Cn1cccn1` (stereo unspecified), the inhibition is -6.67%. Under `CCCNC1=C(C)C(=O)C2=C(C1=O)C(COC(N)=O)[C@]1(OC)C3NC3CN21` (stereo partly specified) stands -1.51%; under `COC12C(COC(N)=O)C3=C(C(=O)C(C)=C(N)C3=O)N1CC1C2N1C` (stereo unspecified), 100%. Under `CC(=O)N1CCN(c2ccc(NC(=S)NC(=O)/C=C/c3ccccc3)cc2)CC1` stands 1.44%; under `COC(=O)c1cc(N=Cc2c(O)c3ccccc3oc2=O)cc(C(=O)OC)c1`, -16.3%; under `CCOC(=O)c1ccc(N=Cc2nc(-c3ccccc3)oc2OC(C)=O)cc1`, 39.2%.

As to `CCOC(=O)c1ccccc1N=Cc1c(O)c2ccccc2oc1=O`, the inhibition is 5.1%.

`Cn1c(/C=N/O)nc2ccccc21`: the inhibition was -1.93%. Under `COc1ccc(C(O)c2ncc(C(F)(F)F)cc2Cl)cc1` (stereo unspecified) stands 12.8%.

As to `Cc1cc(C(=O)N/N=C2\CC(=O)CC(C)(C)C2)c2ccccc2n1`, the inhibition is 5.98%. In the case of `COCCn1c(NCc2ccc(C)cc2)nc2c1c(=O)[nH]c(=O)n2C`, the inhibition is 2.2%. Turning to `COc1cccc(NC(=O)C2CCCO2)c1` (stereo unspecified), the inhibition is 0.33%. Under `CC(C)CC1Nc2ccc(C(=O)NCCCN3CCOCC3)cc2NC1=O` (stereo unspecified) stands 7.57%; under `N#Cc1c(-c2ccc(Cl)cc2)ccn2nc(CCC(=O)O)nc12`, 0.53%; under `CCc1nc2c(C#N)c(-c3ccc(Cl)cc3)ccn2n1`, -11.1%. The figure for `O=C(COC(=O)CNC(=O)c1cccc(OC(F)F)c1)NCc1ccc2c(c1)OCO2` is 7.07%; for `Cc1ccc(NC(=O)c2cccc(-n3cnnn3)c2)cc1Cl` it is 4.03%; for `CCN1CC(CN(C)Cc2nc(Cc3ccccc3)no2)CC1=O` (stereo unspecified) it is 3.14%. With `O=C1c2ccccc2S(=O)(=O)c2cc(C(=O)N3CCN(c4ccccc4)CC3)ccc21`, the inhibition was 4.82%. Consider `O=C1c2ccccc2S(=O)(=O)c2cc(C(=O)N3CCN(c4ccc(Cl)cn4)CC3)ccc21`, for which the inhibition is 14%. The figure for `O=C(OCC(=O)N1CCCc2ccccc21)c1cccnc1Cl` is 0.07%; for `COC(=O)N/N=C/c1ccccc1` it is -2.71%.

Turning to `COC(=O)N/N=C/c1ccccc1Cl`, the inhibition is -1.15%. The figure for `COc1ccc(NC(=O)CSc2ccccc2)cc1S(=O)(=O)N1CCOCC1` is 9.25%. Under `CC(Nc1cc(N2CCN(C(=O)C(C)(C)C)CC2)ccc1[N+](=O)[O-])c1ccccc1` (stereo unspecified) stands 6.58%; under `CCCCc1nnc(NC(=O)c2ccc(N3CCCC3=O)cc2)s1`, 0.88%. The figure for `Cc1cc(NCCO)nc(-n2nc(C)cc2C)n1` is 1.56%; for `CCOc1ccc(Nc2cc(C)nc(N3CCOCC3)n2)cc1` it is -6.87%. For the compound `Cc1occc1C(=O)Nc1nnc(C(F)(F)F)s1`, the inhibition is -11.4%. Under `C(#Cc1ccc2c(c1)COc1c3ccccc3nn1-2)c1ccccc1` stands -2.59%. Consider `C#Cc1ccc2c(c1)COc1c3ccccc3nn1-2`, for which the inhibition was 26.7%.

With `COc1ccc(C(CNC(=O)Nc2ccc(Cl)cc2)N2CCN(C)CC2)cc1` (stereo unspecified), the inhibition is 6.3%. Regarding `COc1cccc(NC(=O)[C@@H]2CCCN2C(=O)C2CCN(S(=O)(=O)c3ccc(C)cc3)CC2)c1`, the inhibition was -6.02%.

With `CC(C)(C)Nc1nc(N2CCCC2)nc(N2CCCC2)n1`, the inhibition is 8.96%.

`CCNc1nc(NC(C)(C)C)nc(N2CCCC2)n1`: the inhibition is 12.8%. The figure for `O=C(COc1ccccc1Br)c1ccc2c(c1)OCO2` is -8.06%; for `C/C(=N\NC(=S)Nc1cccc(C)c1)c1cc2ccccc2o1` it is 67.2%. The figure for `CC/C(=N\NC(=S)Nc1cccc(C)c1)c1ccccc1` is 4.58%. Regarding `Cc1ccc2cc(C)c3nnc(SCC(=O)N4CCN(C(=O)c5ccco5)CC4)n3c2c1`, the inhibition was -3.44%. Turning to `COc1ccc(Cl)cc1NC(=O)CSc1nc(Nc2ccccc2)nc(N2CCOCC2)n1`, the inhibition is -3.97%.

`O=C(CSc1nc(Nc2ccccc2)nc(N2CCOCC2)n1)Nc1ccccc1Cl`: the inhibition was -2.86%.

With `COc1ccccc1OCCNC(=O)C1CC(=O)N(Cc2ccc(C)cc2)C1` (stereo unspecified), the inhibition was -0.95%. On to `Cc1csc(SCC(=O)NC(=O)NCc2ccccc2)n1`, for which the inhibition was -2.35%. Under `O=C(NC(=S)Nc1ccc2oc(=O)ccc2c1)c1cccc(Cl)c1` stands 5.43%. Take `CC(C)(C)N=C1NC(=NC(C)(C)C)c2ccccc21`: the inhibition is 1.58%.

As usually defined, the inhibition is the change of the read-out against control, counted positive when it falls.
